Bioassay records (PubChem BioAssay)
MEX-5 binding = MEX-5 zinc finger RNA-binding disruptors – biochemical, C. elegans, fluorescence polarization, MLPCN library, primary screen; Zinc finger protein mex-5 (Caenorhabditis elegans), Q9XUB2; MEX-5/FITC-TCR2 RNA binding; hits give low values; activity score (negative = inhibition of binding), % at 10 µM; actives 0.38% (n = 300,000); AID 1832, 2009;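 active = inhibition past about -25% in most replicates, and total fluorescence under double the plate's negative control median, limit read from the data; inconclusive = replicates evenly split on the limit, or fluorescence at least double controls; inactive = too little inhibition in most replicates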
MCL1-BIM inh = inhibitors of MCL1 binding to BIM-BH3, primary screen, biochemical, fluorescence polarization | actives 0.68% (n = 320,000) | inhibition, % at 10.9 µM | Induced myeloid leukemia cell differentiation protein Mcl-1 (Homo sapiens), Q07820 | GST-MCL1 / FITC-Bim-BH3 fluorescence polarization;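 active = inhibition above the mean inhibition of all tested compounds plus 3 SD, set per campaign, cut at about 40% in these data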;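 note: higher means more loss of mP so more displacement of Bim peptide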
Target sequence (Q07820 whole entry, looked up): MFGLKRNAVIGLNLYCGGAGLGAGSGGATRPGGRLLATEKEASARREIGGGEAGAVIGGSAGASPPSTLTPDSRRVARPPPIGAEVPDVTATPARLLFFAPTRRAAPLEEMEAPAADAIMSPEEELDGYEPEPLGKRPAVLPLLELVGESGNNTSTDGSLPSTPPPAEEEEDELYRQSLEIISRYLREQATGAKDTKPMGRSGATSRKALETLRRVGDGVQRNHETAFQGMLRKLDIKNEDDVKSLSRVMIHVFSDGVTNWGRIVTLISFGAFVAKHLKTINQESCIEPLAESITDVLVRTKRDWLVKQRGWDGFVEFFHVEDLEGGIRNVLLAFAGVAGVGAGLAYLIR
EBV gp42 block = Epstein-Barr virus gp42 inhibitors, primary screen, biochemical, uHTS, fluorescence polarization; Glycoprotein 42 (Epstein-Barr virus (strain AG876)), Q1HVG2; Fluorescence polarization binding assay, mP read-out; inhibition, % (tested at 21.74 µM); actives 0.42% (n = 220,000); in the data active = inhibition above about 50%
eLon inh = inhibitors of E. coli Lon protease, primary screen, biochemical, fluorescence polarization; P0A9M0; purified E. coli Lon protease; inhibition, % at 7.94 µM; actives 0.42% (n = 360,000); AID 602123, 2011; in the data active = inhibition above about 13%, passing the limit was not always enough
Bcl-xL primary = inhibitors of human Bcl-xL, primary screen, biochemical, fluorescence polarization, HTS | inhibition, % at 10.9 µM | actives 0.7% (n = 320,000) | GST-Bcl-xL / FITC-Bim BH3 peptide fluorescence polarization;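 active = inhibition above the mean of all tested compounds plus 3 SD, cutoff set per campaign, cut at about 30% in these data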;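 note: inhibitors lower millipolarization by displacing the labeled peptide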
GLD-1 RNA inh = GLD-1/TGE RNA complex disruptors, primary screen, biochemical, fluorescence polarization; Female germline-specific tumor suppressor gld-1 (Caenorhabditis elegans), Q17339; purified GLD-1 + fluorescein TGE RNA; inhibition, % at 5.96 µM; actives 0.44% (n = 320,000); AID 2280, 2010;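 active = percent inhibition above a per-plate cutoff, the plate mean of test compounds plus 3 SD, cut at about 30% in these data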
E coli Lon conf = E. coli Lon protease inhibitor retest, confirmation, biochemical, fluorescence polarization. shares compounds with eLon inh. purified E. coli Lon. inhibition, % at 7.94 µM. actives 31% (n = 1,400). AID 602230, 2012; in the data active = inhibition above about 16%
A number is an active result; n = inactive; u = inconclusive; x = not tested or not shown; + = active, no number. A selection: hits, their analogues and other compounds. The true share with any hit is near 1.5%.

SMILES	MEX-5 binding	MCL1-BIM inh	EBV gp42 block	eLon inh	Bcl-xL primary	GLD-1 RNA inh	E coli Lon conf
Nc1ccc2c3c(cccc13)C(=O)N(c1ccccc1)C2=O	u	x	162.5	+	x	x	+
Cc1c(N/C(=N/S(=O)(=O)c2cc([N+](=O)[O-])ccc2Cl)c2ccccc2)c(=O)n(-c2ccccc2)n1C	n	n	n	19	n	n	n
CCCCc1ncc(CN2CCC(n3nccc3NC(=O)C(OC)c3ccccc3)CC2)[nH]1 (centres undefined)	n	n	x	n	n	n	x
Cc1ccc(CNC(=O)c2cccc3c2C(=O)c2ccc(N4CCOCC4)cc2S3(=O)=O)cc1	x	n	x	n	n	n	x
CC(/C=C1\N=C(SCc2ccccc2Cl)SC1=O)=C\c1ccccc1	u	n	n	n	n	n	x
Cc1ccc(C(=O)Nc2nc(=O)n(C(=O)C3CC3)s2)cc1	n	n	n	n	n	n	x
c1ccc(C2(Cn3ccc4ccccc43)OCCO2)cc1	n	n	n	25	n	n	n
CCOc1ccc(CCNC(=O)c2cccc(NC3=NC4CS(=O)(=O)CC4S3)c2)cc1 (centres undefined)	n	n	x	n	n	n	x
COc1ccc(/C=C(\NC(=O)c2ccccc2)C(=O)NCCN2CCOCC2)cc1	n	n	x	n	n	n	x
O=C(CSc1nnc(Cc2cc(=O)[nH]c(=O)[nH]2)n1-c1ccccc1)NCC1CCCO1 (centres undefined)	n	n	n	n	n	n	x
Cn1c(CNC(=O)Nc2cccc(Cl)c2)nnc1SCc1ccccc1	n	n	n	15	n	n	n
CCOP(=O)(OCC)C(NC(=O)c1cc([N+](=O)[O-])cc([N+](=O)[O-])c1)C(F)(F)F (centres undefined)	n	n	n	20.7	n	n	24.4
Cc1nnc(C)c2c(C)n(-c3ccccc3)c(C)c12	n	x	x	n	x	x	x
COc1cc(C(=O)OCC(=O)N2c3ccccc3NC(=O)C2(C)C)ccc1OCC(C)C	n	n	x	21.0	n	n	n
CCCCn1c(=NC(=O)c2cccnc2)c(C#N)cc2c(=O)n3cccc(C)c3nc21	n	47.9	n	24.4	46.3	n	n
Cc1cc(C(C)(C)C)oc1C(=O)N(CC(=O)NC1CCCC1)Cc1ccccc1Cl	n	n	n	133.2	n	n	n
CCOc1cccc(C2C(C(=O)c3ccc(C)o3)=C(O)C(=O)N2Cc2ccncc2)c1 (centres undefined)	n	n	n	n	n	n	x
CCOC(=O)c1[nH]c(C)c(C(=O)OCC(=O)N2CCc3ccccc32)c1C	n	n	n	138.8	n	n	n
COCCCNC(=O)CN1C(=O)c2ccccc2C1=O	n	n	n	n	n	n	x
OCCN(CCO)c1nc(N2CCCCC2)c2nc(N(CCO)CCO)nc(N3CCCCC3)c2n1	x	x	135	148	x	155	159
C1=C[C@@H]2CCN(Cc3ccccc3)Cc3cccc(c32)C1	x	n	x	34	n	n	n
CC(C)(C)C(=O)c1c(N)[nH]c(C(=O)c2ccccc2)c1-c1ccc(Br)cc1	x	x	x	n	x	x	x
COc1cccc(OC)c1C(=O)NNC(=O)c1cccc(COc2ccc3c(c2)CCC3)c1	n	n	n	15	n	n	n
COc1cc(C(=O)NCCOc2ccc(F)cc2)c(Br)c(OC)c1OC	n	n	n	n	n	n	x
Cc1ccc(C(=O)Nc2nc(=O)n(C(=O)c3ccccc3C)s2)cc1	n	n	n	19.1	n	n	30.5
SMILES	MEX-5 binding	MCL1-BIM inh	EBV gp42 block	eLon inh	Bcl-xL primary	GLD-1 RNA inh	E coli Lon conf
Cc1ccc(C(=O)Nn2c(O)c(C=C3N=c4ccccc4=N3)sc2=S)cc1	n	n	61	26	n	n	33
O=c1ccc(=O)n(CCc2ccccn2)[nH]1	x	x	x	n	x	x	x
Cc1nc(Nc2ccc(Cl)cc2)c(C#N)c(=O)[nH]1	n	n	x	19	n	n	n
CCOC(=O)C1=C(N)N(c2ccccc2Oc2ccccc2)C(=O)C1	n	n	n	n	n	n	x
CCc1ccccc1Nc1nc(N)nc(CSc2nnc3ccccn23)n1	n	n	n	62	n	n	n
CCCc1cc(=O)n2nc(N3CCC(C(=O)N4CCN(c5cccc(OC)c5)CC4)CC3)sc2n1	n	n	x	24	n	n	n
COc1ccc(C(=O)Nc2nc(OCC(F)(F)F)cnc2/C=C\c2ccccc2)c(OC)c1	x	x	x	n	x	x	x
CCCc1nn(C)c(C(=O)Nc2cccc(Cl)c2)c1Cl	n	n	n	30	n	n	n
